# The other results are listed elsewhere or left out. No count for the full screen is at hand.
# B1: VH:VL chains; a variant is named by its letters at X, in order (parent)
# chain 1: QVQLVQSGAEVKKPGASVKVSCKASGYTFTDYXMHWVRQAPGQGLEWMGXVNPNXXXTTYNQKFEGRVTMTTDTSTSTAYMELRSLRSDDTAVYYCARXNXLDXWGQGTTVTVSS
# chain 2: DIQMTQSPSSLSASVGDRVTITCSVSSSVSSIYLHWYQQKPGKAPKLLIYSTSNLASGVPSRFSGSGSGTDFTLTISSLQPEDFATYYCQVYSGYPLTFGGGTKVEIK
# Variants of: B1
# Assay: yeast display scFab, FACS + sequencing
# Conditions: with MET
# Outline: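 A heavy-chain CDR mutant scFab library on yeast was enriched magnetically with HGFR-Fc-coated Protein A beads for two rounds and then by FACS after labelling with 1 nM HGFR-Fc and anti-Myc in PBSB with 1% milk for 3 h at room temperature, gating the top 50% antigen-positive cells. Antigen binding was judged positive if a sequence turned up in both antigen-positive deep-sequencing samples and negative if it turned up only in the input.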
row,Variant,antigen binding call
1,DGGGNVSD,no binding
2,DEGGTDWV,no binding
3,SAREGYSV,no binding
4,DEARNAGA,no binding
5,FRTADVGV,no binding
6,FRTRSSGV,binds
7,FRGRSSGV,binds
8,FRGRGSGV,binds
9,FRAGSSGV,binds
10,VTKGGSSA,no binding
11,SEKKADWA,no binding
12,VTTKSDVA,no binding
13,VRTEDDVY,no binding
14,SEGRGSGV,no binding
15,FKGRGSGV,binds
16,VGGTSSSV,no binding
17,VRGEGSWD,binds
18,VRGTGSAD,no binding
19,VRGTGSWD,binds
20,VRGTGDWD,no binding
21,YTEGDDGV,no binding
22,YTGGDDWV,no binding
23,DEGTDYAA,no binding
24,FKGRGDGS,no binding

row,Variant,antigen binding call
1,FKGRGAWS,binds
2,FKGRGAGS,binds
3,FKTGDAWS,no binding
4,DATGGDGA,no binding
5,YKGGSSAD,binds
6,DKGGSSLD,no binding
7,YTGTSSAD,no binding
8,YKGGSSLD,binds
9,YEGTGSAD,no binding
10,DATGGSSA,no binding
11,YKRGSAWD,binds
12,YRRGDFWA,no binding
13,YKRGDAWD,binds
14,YTRGNAWA,no binding
15,YKRAAVWD,no binding
16,YKRGDAWA,binds
17,VKGTGVAY,no binding
18,VKGRGAAY,binds
19,VEGRGAVY,no binding
20,YKGRGAAY,binds
21,YAGETFGA,no binding
22,SETGGFVV,no binding
23,DGGENDVY,no binding
24,ARTKGSGY,no binding

row,Variant,antigen binding call
1,YTKEASGY,no binding
2,YRRKGSGY,binds
3,YRKGGSGY,binds
4,FRGRGAAY,binds
5,FRGRGSSY,binds
6,FRGRGSAY,binds
7,YRGRGSAY,binds
8,YEGGADVF,no binding
9,DAGAADAV,no binding
10,DTGTGSWD,no binding
11,VTEGGDAA,no binding
12,FKGRGAAY,binds
13,FTGRGAVA,no binding
14,FTGRGAAA,binds
15,FTRAGAAA,no binding
16,SEARSDSV,no binding
17,VKAGDAVY,no binding
18,YRAGDSGY,binds
19,VRAGDSGY,binds
20,DRAGDDGY,no binding
21,YTGTSDLA,no binding
22,YRGRGVGA,binds
23,FRGRGYGA,no binding
24,FRGRGAGA,binds

row,Variant,antigen binding call
1,FRGRGVGA,binds
2,ARGGDDGA,no binding
3,VGGTGSGA,no binding
4,VTGEDSLA,no binding
5,ATGTGSGA,no binding
6,VRGKGSGA,binds
7,VRGKGSLA,binds
8,VGGTSSGA,no binding
9,VAEKGSGA,no binding
10,VKGKGDLA,no binding
11,VRGTGSGA,binds
12,FERTSVWF chain 1 L45F,no binding
13,SAGGDYVF,no binding
14,YTGEGDGV,no binding
15,DREEGDAV,no binding
16,YTTRGSWV,no binding
17,YRGRSAWV,binds
18,YRGEGDAV,binds
19,YRGESAWV,binds
20,YRGEGDAA,no binding
21,YTGEGSWV,binds
22,VTKAASWV,no binding
23,SEEASAVY,no binding
24,DKTGDDGS,no binding

row,Variant,antigen binding call
1,YRGEGAWV,binds
2,YRGRDSSS,binds
3,YRGRDDLA,no binding
4,YRGAAASS,binds
5,YRGRDASA,binds
6,YRGRSASS,binds
7,VEGAAAGS,no binding
8,ATGEGDGV,no binding
9,SEARSFGV,no binding
10,YRGRSAGS,binds
11,YRGRDASS,binds
12,DAGGASGV,no binding
13,VRGTDAGV,no binding
14,VRGTDAVV,no binding
15,VRRRGAVV,binds
16,VERASAVV,no binding
17,VRRRGAGV,binds
18,SGRGNSGV,no binding
19,DARADSGV,no binding
20,AARADDGV,no binding
21,YRAKGAGV,binds
22,YRTKGSGV,binds
23,YRAKGSGV,binds
24,YGAKGDGV,no binding

row,Variant,antigen binding call
1,YRTRDSGV,binds
2,DTGTGASD,no binding
3,VAGGDAGV,no binding
4,AREEGFSV,no binding
5,ARAGDAVV,no binding
6,DRAGDDVV,no binding
7,YRAGDAVV,binds
8,YRAKGAVV,binds
9,AARADSSA,no binding
10,VGGGADVA,no binding
11,VTKTGDAV,binds
12,VTTKSAAA,no binding
13,YTGTSDAV,no binding
14,YTKTGDAV,binds
15,YTERGDAV,no binding
16,VTAGSDAV,no binding
17,VTKTGAAA,binds
18,VTGTGDAV,no binding
19,VTKTGDVA,no binding

# From the emibetuzumab library of Makowski et al. (2022)
